# Only some compounds are listed: those with a hit (about 3.5% of all), similar ones and a draw of the others.
# FBW7 activator: human FBW7 E3 ligase activation, primary screen | AlphaScreen FBW7–phospho-cyclin E peptide binding, activator screen | normalized activity (activation), % at 26.1 µM | actives 0.13% (n = 650,000) | AID 1259310; in the data active = normalized activity above about 1.9%;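 also: purified mutant Fbw7 with reduced substrate affinity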
# Target sequence (Q969H0 whole entry, looked up): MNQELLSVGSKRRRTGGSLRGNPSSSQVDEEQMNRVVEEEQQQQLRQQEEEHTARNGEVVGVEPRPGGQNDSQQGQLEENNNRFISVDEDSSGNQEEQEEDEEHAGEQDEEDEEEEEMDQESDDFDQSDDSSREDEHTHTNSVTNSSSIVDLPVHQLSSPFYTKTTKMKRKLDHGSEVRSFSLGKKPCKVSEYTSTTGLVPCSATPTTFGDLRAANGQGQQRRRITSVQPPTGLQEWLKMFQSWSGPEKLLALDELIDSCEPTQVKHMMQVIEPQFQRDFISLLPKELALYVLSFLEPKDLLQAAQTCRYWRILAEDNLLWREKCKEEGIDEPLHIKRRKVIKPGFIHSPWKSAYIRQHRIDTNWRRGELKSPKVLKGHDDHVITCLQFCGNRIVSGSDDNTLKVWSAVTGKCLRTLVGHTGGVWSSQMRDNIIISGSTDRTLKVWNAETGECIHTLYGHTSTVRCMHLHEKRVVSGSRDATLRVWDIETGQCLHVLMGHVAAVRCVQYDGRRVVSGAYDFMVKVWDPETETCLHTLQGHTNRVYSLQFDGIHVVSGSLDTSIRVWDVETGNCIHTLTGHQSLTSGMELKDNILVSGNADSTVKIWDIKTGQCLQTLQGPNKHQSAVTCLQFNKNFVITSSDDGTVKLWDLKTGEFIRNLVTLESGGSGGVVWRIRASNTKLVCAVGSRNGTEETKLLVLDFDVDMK
# GPR151 activ: activators of human GPR151; Q8TDV0; PathHunter beta-arrestin GPR151 cells, luminescence; activation, % at 11.2 µM; actives 1% (n = 650,000); in the data active = activation above about 4.9%;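 also: 0% = median of compound wells and 100% = cells with positive control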
# MITF inh: human MITF inhibition, primary screen | AlphaScreen MITF homodimerization, bead proximity signal | inhibition, % at 2.6 µM | actives 0.91% (n = 650,000); in the data active = inhibition above about 50%;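 also: 0% = vehicle wells with protein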
# TEAD-YAP block: TEAD-YAP interaction inhibition; AID 1259422; actives 1.4% (n = 640,000); HEK-TIYL cells, TEAD-Gal4/YAP UAS-luciferase luminescence; inhibition, % at 9.12 µM; in the data active = inhibition above about 32%;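 also: 0% = median of test compound wells and 100% = reference inhibitor wells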
# An asterisk follows results filed as active.
SMILES,FBW7 activator,GPR151 activ,MITF inh,TEAD-YAP block
c1ccc(COC2CCN(Cc3ccc4c(c3)CN(Cc3nccs3)CCO4)CC2)cc1,0,0,11,9
COc1cc(C(=O)NNC(=O)c2ccc(SCc3cccc(F)c3)c([N+](=O)[O-])c2)cc(OC)c1OC,0,1,4,4
c1cnn(Cc2ccc(Nc3nccc(-c4cncc(N5CCOCC5)c4)n3)cc2)c1,0,1,7,65*
NCCCC(=O)N1CCOCCOCCN(C(=O)CCCN)CCOCCOCC1,0,0,6,5
COc1cc(/C=C2/C(=N)N3OC(C)=CC3=NC2=O)ccc1OCc1ccc2c(c1)OCO2,0,-6,12,48*
CN(C(=O)Cn1cc(NC(=O)CCOc2ccccc2)cn1)C1CCOC1 (stereo not given),0,0,10,-6
O=C(NC1CCCCCC1)c1ccc(Cl)cc1Cl,0,-1,10,33*
CCc1ncn(-c2ccc(Nc3nccc(-c4cccc(N5CCOCC5)c4)n3)cc2)n1,0,0,10,46*
O=C1c2ccc([N+](=O)[O-])cc2C(=O)N1c1ccc(I)cc1,2.2*,-1,7,4
Cc1ccc(NC(=O)CN(C)C(=O)COc2ccc(C#N)cc2)cc1,0,0,8,4
CCc1nc2sc(C(c3ccc(OC)c(OC)c3)N3CCCCC3)c(O)n2n1 (stereo not given),0,0,-13,-2
CNC(=O)c1ccccc1Nc1cc(NC(=O)Cc2ccc(OC)cc2)ncc1C(F)(F)F,0,2,4,84*
O=C(O)c1ccc(C(=O)Nc2ccccc2S(=O)(=O)Nc2nccs2)cc1,3.7*,-1,9,-4
CC(C)N(CCNC(=O)Cc1cn(-c2ccc(N3CCN(Cc4ccc5c(c4)OCO5)CC3)nn2)c2ccccc12)C(C)C,0,-3,11,12
CC(C)(C)OC(=O)N1CCC(c2nc(-c3nc4ccc(-c5ccncc5)cc4[nH]3)cs2)CC1,0,4,-5,94*
C=C(C)CN1C(=O)NC(CC)(C2CCN(CC3=CC[C@H]4C[C@@H]3C4(C)C)CC2)C1=O (stereo not given in full),0,2,11,43*
Cc1ccc(CN=C(N)Nc2nc(C)cc(C)n2)cc1,0,2,0,54*
CC1(C)CC(=O)c2cnc(NC(=O)c3ccc(Cl)cc3Cl)nc2C1,0,0,-6,-13
O=c1cc2oc3cc(O)c(O)cc3c(-c3ccc([N+](=O)[O-])cc3)c-2cc1O,-2,0,97*,7
Cc1noc(C)c1C(=O)OCC(=O)NC(=O)NC1CCCC1,0,-4,5,3
COc1cc(OC)cc(C(=O)Nc2nc(-c3ccccn3)cs2)c1,0,0,18,49*
Cc1cc2nc(-c3cc(N)ccc3O)oc2cc1C,0,-8,6,65*
CCOCCCNC(=S)N1CCC(NC(=O)c2ccc(C)cc2)CC1,0,1,1,-1
O=C(c1ccccc1Cl)N1CCn2c3c(c4cc(C5CCCCC5)ccc42)CCCC31 (stereo not given),0,0,12,6
COc1cc(/C=N/NC(=O)c2c(C)nc3ccc(Cl)cn23)cc(OC)c1OC,16*,0,-77,-2
SMILES,FBW7 activator,GPR151 activ,MITF inh,TEAD-YAP block
CCc1ccc(C2(C)SC(NC(C)=O)=NN2C(C)=O)cc1 (stereo not given),0,0,8,-6
CCc1cc2c(cc3c(=O)n(CC(=O)NCC4CCCN4CC)ncn32)s1 (stereo not given),0,0,12,0
O=C(N/N=C/c1ccc(O)cc1)c1cccs1,0,-7,16,-50
COCCNC(=O)C1CCN(S(=O)(=O)c2ccc(Br)cc2)CC1,0,3,13,5
COc1cc(NC(=O)C2CCCN2S(=O)(=O)c2cccc3cccnc23)cc(OC)c1 (stereo not given),0,-1,14,-22
Oc1c(C(Nc2cccnc2)c2ccccc2F)ccc2cccnc12 (stereo not given),-1,-2,51*,75*
OCCN1CCN(Cc2cccc(Oc3ccc(Cl)cc3)c2)CC1,0,0,-10,8
CCN1/C(=C/C(=C(C#N)C#N)C(F)(F)F)C=Cc2ccccc21,0,0,8,2
COc1ccccc1N1CCN(C(=S)NCCN2CCOCC2)CC1,0,-1,8,66*
OCC1CCCN1c1nccc(NCc2cccc(C(F)(F)F)c2)n1 (stereo not given),0,1,-4,43*
Cc1cccc(NC(=O)N2CCC(c3nnc(C4CC4)s3)CC2)c1,3.1*,0,9,-1
O=C(O[C@@H]1Cc2c(O)cc(O)cc2O[C@@H]1c1ccc(O)c(O)c1)c1cc(O)c(O)c(O)c1,0,0,83*,0
c1ccc(Cc2nc3ccc(Nc4nccc(-c5cncc(N6CCOCC6)c5)n4)cc3o2)cc1,0,0,-7,29
O=C(c1ccccn1)N1CCN(C(=O)c2ccccn2)CC1,0,0,-11,2
CCOc1ccc(CN2CCN(C(=O)c3c(OC)cccc3OC)CC2)cc1,0,-1,33,25
Cc1cc(=O)oc2c1ccc1oc(C(=O)c3ccc(Cl)cc3)c(-c3ccccc3)c12,0,0,-1,63*
CC(C)c1ccc(Nc2nccn3c(-c4ccoc4)cnc23)cc1,2.3*,-1,7,-10
COc1ccc2nc(C)cc(Nc3ccc(N4CCN(C)CC4)cc3)c2c1,0,-1,4,77*
COc1cccc(CNC(=O)CCCCn2c(=S)[nH]c3ccsc3c2=O)c1,0,0,9,0
O=C(CN1C(=O)c2ccccc2S1(=O)=O)c1ccccc1,1,-1,11,54*
Cc1c(C(=O)OCCOC(C)C)[nH]c2c1C(=O)CC(c1ccco1)C2 (stereo not given),0,0,5,60*
Cc1cc(NC(=O)CSc2nc3ccccc3c(=O)n2CCCN2CCCCC2)n[nH]1,0,0,7,84*
Fc1ccccc1N=c1oc2ccccc2cc1-c1nc2ccccc2[nH]1,0,-10,-13,40*
O=c1oc(/C=C/c2ccc([N+](=O)[O-])cc2)nc2cc([N+](=O)[O-])ccc12,0,0,3,1
COc1ccc2cc(-c3nc4ccccc4[nH]3)c(=Nc3cccc(C(F)(F)F)c3)oc2c1,0,-3,-9,72*
SMILES,FBW7 activator,GPR151 activ,MITF inh,TEAD-YAP block
O=C(c1ccco1)N1CCCC(c2nc(-c3ccncc3)ncc2-c2ccccc2)C1 (stereo not given),0,0,17,5
Cn1c(Nc2nc(NCCO)c3ncn(-c4ccsc4)c3n2)nc2ccccc21,0,-3,4,14
O=C(O)C1Nc2c(I)cccc2C2C=CCC12 (stereo not given),-1,0,83*,7
CC(C)c1cc(C(=O)Nc2ccc(Cl)cn2)nn1-c1nc2ccccc2s1,0,1,16,46*
Cc1nc2ncccn2c1-c1csc(Nc2ccc(N(C)C)cc2)n1,0,-2,26,52*
CC(C)N(CCNc1nc(-c2ccc(N3CCOCC3)nc2)nc2c1ncn2C(C)C)C(C)C,0,3,-14,19
O=C(NC1CCCC1)c1cc(COc2ccc3ncccc3c2)on1,0,1,-4,40*
Cc1ccc(C(=O)c2cc([N+](=O)[O-])ccc2N2CCOCC2)cc1,0,0,10,9
CCCC(=O)NC(c1cccc([N+](=O)[O-])c1)c1ccc2cccnc2c1O (stereo not given),-2,1,31,66*
O=C(O)c1ccc(-c2ccc(/C=N/N3C(=O)C4C(C3=O)C3C=CC4C34CC4)o2)cc1 (stereo not given),0,-2,18,-18
COc1cc(NS(=O)(=O)c2ccc(NC(=O)CSc3ccccc3)cc2)ncn1,0,-1,4,-1
